Test results as given in PubChem BioAssay AID1376 (SRMLSC, 2008).
Hit rate of the full screen: of about 220,000 compounds, about 530 (0.24%) were called active. The sample as a whole holds a higher share of actives than the screen did. Results with a measured potency or affinity are listed apart. Values without a mark were called inactive. Cut-off read from the data, not from the text of the source: active = inhibition above about 13%; inconclusive = no clear call, values can overlap the other calls; inactive = below that.

molecular target: Bifunctional protein GlmU (Mycobacterium tuberculosis (strain ATCC 25618 / H37Rv)) (UniProt P9WMN3); assay: inhibition of mycobacterial GlmU enzyme – biochemical, glucosamine-1-phosphate acetyltransferase (AID 1376);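 note: 0% = complete reaction with vehicle and 100% = reaction without substrate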; conditions: M. tuberculosis GlmU acetyltransferase enzyme assay; stronger effect = higher value;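 tested at 30 µM in the primary screen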
Sequence (P9WMN3 whole entry, looked up): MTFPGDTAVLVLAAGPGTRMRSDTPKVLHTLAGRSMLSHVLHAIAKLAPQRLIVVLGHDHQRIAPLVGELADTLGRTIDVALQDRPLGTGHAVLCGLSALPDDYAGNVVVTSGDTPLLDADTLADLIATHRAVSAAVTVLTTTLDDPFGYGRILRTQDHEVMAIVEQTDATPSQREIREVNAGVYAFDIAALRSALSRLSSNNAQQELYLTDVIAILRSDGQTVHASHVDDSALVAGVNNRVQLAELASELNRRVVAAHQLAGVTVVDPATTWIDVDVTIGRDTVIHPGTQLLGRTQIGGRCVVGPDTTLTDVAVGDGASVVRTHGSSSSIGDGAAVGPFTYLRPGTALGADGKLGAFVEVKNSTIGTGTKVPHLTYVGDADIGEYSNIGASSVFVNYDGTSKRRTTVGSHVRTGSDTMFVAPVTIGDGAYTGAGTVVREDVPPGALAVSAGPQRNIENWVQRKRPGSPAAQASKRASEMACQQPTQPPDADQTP

| Structure (SMILES) | inhibition |
| --- | --- |
| CCc1nc(N2CCN(S(C)(=O)=O)CC2)c2c3c(sc2n1)CCCC3 | -2.08% |
| COc1ccccc1OCCCCN1CCN(C(c2ccccc2)c2ccccc2)CC1 | -0.89% |
| CCC(=O)Nc1ccc(Oc2ccc3c(c2)C(=O)N(c2ccc(O)cc2)C3=O)cc1 | 2.87% |
| COc1cccc(C2=NOC(C(=O)Nc3cc(OC)c(OC)c(OC)c3)C2)c1 (centres undefined) | -0.12% |
| CCCc1ccc(C(=O)NNc2cc(Cl)ccc2Cl)cc1 | 2.48% |
| Oc1c(Cl)cc(Cl)cc1C=Nc1ccc(Br)cc1 | 5.27% |
| O=C(NCCO)Nc1ccc2nc(-c3ccco3)c(-c3ccco3)nc2c1 | 19.4% (active) |
| CCCc1ccc(C(=O)NNC(=O)c2ccc(Cl)cc2)cc1 | 17.1% (active) |
| Cc1ccccc1Oc1ccc(NC(=O)C2CC=CCC2C(=O)O)cc1 (centres undefined) | 3.98% |
| O=C(Cc1c[nH]c2ccccc12)Nc1nccs1 | 3.72% |
| O=C(CN1C(=O)CCC1=O)NNc1ccc2ccccc2c1 | -8.95% |
| COc1cc(NC(=O)c2cc3nc(-c4ccccc4)cc(-c4ccccc4)n3n2)cc(OC)c1OC | -2.98% |
| O=C(c1ccc(C(F)(F)F)cc1)c1c[nH]c(C(=O)NCCCn2ccnc2)c1 | -1.27% |
| CCCCCCn1c(CN2CCN(CCO)CC2)nc2c1c(=O)n(C)c(=O)n2C | 2% |
| CC(=O)Nc1ccc(/C(C)=N/NC(=O)c2ccncc2)cc1 | 1.93% |
| Cc1cccc(N2CCN(C(=O)N3CCOCC3)CC2)c1C | 13.8% (active) |
| CCOc1ccc(N2C(=O)CC(n3nc(C)cc3C)C2=O)cc1 (centres undefined) | 1.73% |
| O=C(NNS(=O)(=O)c1ccc(Cl)cc1)c1sccc1-n1cccc1 | -3.47% |
| CCC1=NN(C(=O)c2ccc(Br)cc2)C(O)(c2ccccc2)C1 (centres undefined) | 1.41% |
| O=c1/c(=C/c2ccccn2)sc2nc3ccccc3n12 | 3.31% |

| Structure (SMILES) | inhibition |
| --- | --- |
| CCOc1ccc(-c2cc3cc(OC)c(OC)cc3c(C)n2)cc1 | -1.9% |
| COc1ccc(Sc2ccc(/C=C3\C(=O)NN(c4ccccc4)C3=O)o2)cc1 | 7.34% |
| CCn1c(SCC(=O)N2CCc3ccccc32)nc2c(c1=O)SC(C)C2 (centres undefined) | 2.91% |
| O=S(=O)(Nc1ccc(N2CCCCC2)cc1)c1ccc(F)c(F)c1 | 1.08% |
| Cc1ccc(C(=O)Nc2ccc(Oc3ccc(C(=O)O)c(C(=O)O)c3)cc2)cc1C | 47.7% (active) |
| CC1CN=C(NCCc2ccccc2)S1 (centres undefined) | -5.97% |
| CN1CCN(C(=S)NC(=O)c2ccc(Br)cc2)CC1 | -2.25% |
| CCn1c(CSc2nc3ccccc3s2)nnc1SCC(=O)c1ccc(O)cc1O | 13% (active) |
| CC(NCC(O)COCc1ccc(Cl)cc1)c1ccccc1 (centres undefined) | -4.31% |
| COc1ccc(C2(C)NC(=O)N(CC(=O)NCCC3=CCCCC3)C2=O)cc1OC (centres undefined) | -7.87% |
| O=C(/C=C/c1ccco1)Oc1cccc2cccnc12 | 14.7% (active) |
| CC(=O)N1CCCSC1=Nc1ccccc1 | 1.84% |
| ON=Cc1cccn1-c1ccccc1 | 2.34% |
| CC(C)(C)c1ccc(Oc2ccc(NC(=O)c3cccs3)cn2)cc1 | -0.97% |
| O=C(O)C1CC1c1ccc(Br)cc1 (centres undefined) | 2.18% |
| CC(=O)N1N=C(c2cccs2)CC1c1cccs1 (centres undefined) | -7.39% |
| CCCCN(CCCC)CCNC(=O)CNC(=O)c1cccs1 | 2.63% |
| C#CCn1c(-c2ccccc2)ccc(C#N)c1=O | 1.35% |
| COc1cccc(-c2nnc(SCCC(=O)O)n2C)c1 | -2.35% |
| CCCCOc1ccc(Cc2n[nH]c(=S)n2N)cc1 | 12.8% (active) |

| Structure (SMILES) | inhibition |
| --- | --- |
| Cc1cc(C(=O)O)c(CSCc2cc(C(=O)O)oc2C)o1 | 2.24% |
| COc1ccc(OC)c(NC(=O)CCN2CCCCCC2)c1 | -10.2% |
| COC(C/C=C\[C@H](O)COCc1ccccc1)OC | 6.23% |
| C=CCn1c(=O)c2ccccc2n2c(SCC(N)=O)nnc12 | -2.87% |
| COc1ccc(OCCC(=O)OCc2c(C)noc2C)cc1 | 3.9% |
| CC(OC(=O)c1ccco1)C(=O)NC1CCCCC1 (centres undefined) | -0.47% |
| COc1cccc(N=Nc2c(=O)[nH]n3c(=O)cc(C)[nH]c23)c1 | 13% (active) |
| COc1ccccc1Cn1c(=S)[nH]c2cc(C(=O)NCc3cccnc3)ccc2c1=O | -2.96% |
| CCc1ccc(N2CCN(C(=O)N3CCOCC3)CC2)cc1 | -4.7% |
| O=Cc1s/c(=N\S(=O)(=O)c2ccccc2)n(CCCCl)c1Cl | 14% (active) |
| CSc1nccc(Oc2cncc(Cl)c2)n1 | 2.56% |
| Cc1nnc(SCC(=O)N(C)CC(=O)Nc2ccc(F)cc2)n1Cc1ccccc1 | -4.08% |
| O=c1cc(O)c2c(=O)n(-c3ccccc3)c3ccccc3c2o1 | 0.8% |
| COC(=O)c1c(NC(=O)c2nc3ccccc3s2)sc2c1CCN(C(C)=O)C2 | -1.93% |
| O=[N+]([O-])c1cccnc1N1CCOCC1 | 1.56% |
| CC(OC(=O)c1cccs1)C(=O)NCc1cccs1 (centres undefined) | -4.58% |
| C#Cc1ccc([C@H]2C=C(C(=O)NC3CC3)O[C@@H](OCC)[C@@H]2CCCO)cc1 | 3.19% |
| C=C(C)C(=O)Nc1cccc(C2=NOC3(C2)C[C@@H](C(N)=O)N(C(=O)CC(c2ccccc2)c2ccccc2)C3)c1 (some centres undefined) | 14.4% (active) |
| O=C(/C=C/c1ccco1)Nc1cccc(C(=O)Nc2ccccc2C(=O)O)c1 | 14.7% (active) |
